Data on 40 compounds can be found in PubChem BioAssay (EPA / NIEHS).

The AC50 is the midpoint of the concentration-response curve, whichever way the signal moves.

The source made the active and inactive calls. The calls were made as follows: active = hit-call score of the fitted dose curve at least 0.9, where 1 is the maximum; inactive = score below 0.9.

Read-out in the test: matrix metalloproteinase-3 (MMP3), MMP3 (gene 4314)
The experiment in a line: LTEA_HepaRG_MMP3: Life Technologies and Expression Analysis (LTEA) Assay for matrix metalloproteinase-3 (MMP3) using HepaRG (AID 2283519). Particulars: mRNA level, 48 h; actives raise or lower the signal. As to the method: LTEA_HepaRG is a cell based, multiplexed-readout assay that uses HepaRG, a human liver cell line, with measurements taken at 48 hours after chemical dosing on a 96-well plate.LTEA_HepaRG_MMP3 is one of 102 assay component(s) measured in the LTEA HepaRG cell culture assay. It is a marker of Fibrosis.Data from the assay component LTEA_HepaRG_MMP3 was analyzed into 1 endpoint. This assay endpoint, LTEA_HepaRG_MMP3, was analyzed with bidirectional fitting relative to DMSO as the negative control and baseline of activity. Using a type of inducible reporter, measures of mRNA induction for gain or loss-of-signal activity can be used to understand regulation of transcription factor activity. To generalize the intended target to other relatable targets, this assay endpoint is annotated to the protease intended target family, where the subfamily is matrix metalloproteinase.
A total of 1060 chemcials from the ToxCast library were tested in eight-point concentration-response experiments. Cell culture and cytotoxicity assays were conducted at Thermo Fisher Scientific's Custom Services facility (Madison, WI). A single lot of human HepaRG cells (Thermo Fisher Scientific, Frederick, MD) was used for the cell culture experiments. 96-well format collagen type I coated plates of human HepaRG cells were prepared using established methods. Briefly, cryopreserved HepaRG cells were thawed, plated at a density of approximately 100,000 cells/well in HepaRG Thaw, Plate, and General Purpose media (HPRG770, Thermo Fisher Scientific), and incubated for 48 hours. 0.5% DMSO was selected as vehicle control to balance the requisite need of DMSO in HepaRG cultures to maintain differentiation (for example, baseline metabolism, proportions of hepatocytes vs. cholangiocytes), while enabling further hepatic receptor pathway activation (for example, PXR and CAR) in response to chemical exposure. 48 hours after plating, the culture medium was replaced with HepaRG Serum-Free Incudtion Media. Cells were exposed to each test chemical in duplicate and maintained in CO2 incubators for another 48 hours. Chemical plates were thawed to room temperature and 200x concentrations of treatment groups were prepared. 8-point conentration-reponse curves were made with the highest exposure at 100 uM, followed by half-log dilutions, all in 0.5% DMSO. Each test plate contained variouse controls, induction positive controls (1mM phenobarbital), cytotoxicity positive controls ([…] aflatoxin B1), vehicle controls (0.5% DMSO), and total lysis controls (0.5% DMSO). Cell morphology images were taken using an Essen IncuCyte FLR automated microscope, with six 96-well plates imaged in about 24 minutes. Images were captured and exported and JPEG files. Spent culture media was transfered to black-well plates for the LDH assay, and remaining media was sorted at -80 C for later use. Cells were treated with RLT buffer and frozen until shipped for gene expression analysis. Total RNA was isolated from the cell suspension in 75 uL of Buffer RLT (Qiagen, Germantown, MD 20874) by Quintiles/Expression Analysis (Durham, NC) using a custom isolation procedure. Total RNA from each plate well was transferred to a preamplification plate. Fluidigm's 96.96 Dynamic ArrayTM (Fluidigm, Amsterdam, the Netherlands) technology was used for gene expression analyses by quantitative reverse transcription polymerase chain reaction (qRT-PCR, performed by Quintiles/Expression Analysis, Durham, NC)89. Standard TaqManTM Assays (Applied Biosystems/ThermoFisher Scientific, Foster City, CA) were used to assess the expression of 93 genes selected based on their selectivity and sensitivity to important hepatic receptors known to be modulated by environmental chemicals; importance in human hepatocyte functionality; and hepatotoxicity. […]
Turning to `CCCCN(CCCC)CCCC`, the result was inactive.
Regarding `Cc1ccc(Cl)cc1`, the result was inactive.
Turning to `CN[C@H]1CC[C@@H](c2ccc(Cl)c(Cl)c2)c2ccc(S(N)(=O)=O)cc21`, the AC50 is 84.1 µM (active).
Consider `COCCOC[C@H](CC1(C(=O)NC2CCC(C(=O)O)CC2)CCCC1)C(=O)Oc1ccc2c(c1)CCC2` (stereo not given in full), for which the result was inactive.
Turning to `Cc1ccc(C)c(O)c1C`, the compound was called inactive.
With `Cc1cc(NC(=O)C(=O)O)cc(C)c1Oc1ccc(O)c2c1CCC2`, the result was inactive.
Still for that read-out and setting: as for `Nc1nc(N)c2nc(CNc3ccc(C(=O)N[C@@H](CCC(=O)O)C(=O)O)cc3)cnc2n1`, the entry is “inactive”; as for `CCCCCCCCCCC`, “inactive”.
Regarding `Nc1ccccc1N`, the half-maximal activity concentration (AC50) was 81.8 µM (active).
In the case of `NCCO`, the call was inactive.
Regarding `CC(C)(C)c1cc(O)c(C(C)(C)C)cc1O`, the half-maximal activity concentration (AC50) was 50 µM (active).
In the case of `NCC1(Cc2noc(=O)[nH]2)CCCCC1`, the compound was classed as inactive.
For the compound `COCCOCCOC`, the compound was called inactive.
Take `C=CCOC(=O)c1ccccc1C(=O)OCC=C`: the call was inactive.
As to `Cc1ccc(N(C)C)cc1`, the outcome was inactive.
For the compound `O=[N+]([O-])C(CO)(CO)CO`, the call was inactive.
As to `Cc1oc(-c2ccccc2)nc1CCOc1cccc2c1ccn2CCC(=O)O`, the outcome was inactive.
`CCCc1cc(=O)[nH]c(=S)[nH]1`: the call was inactive.
Turning to `CN1CCN(Cc2cc(-c3ccc4[nH]c(=O)oc4c3)co2)[C@@H](c2ccc(F)cc2)C1`, the call was inactive.
Regarding `NS(=O)(=O)c1cc2c(cc1Cl)NCNS2(=O)=O`, the compound was called inactive.
Consider `CCCCOC(=O)CCCCCCCCC(=O)OCCCC`, for which the call was inactive.
Same read-out and setting: as for `Cc1ccc2ncccc2c1`, the entry is “inactive”; as for `CC(=O)OC/C=C(\C)CCC=C(C)C`, “inactive”; as for `C1CCC(SSC2CCCCC2)CC1`, “inactive”.
Turning to `CCCCCCCCCCCCCCCCCC(=O)O`, the call was inactive.
Turning to `O=C(O)Cc1ccccc1Nc1c(Cl)cccc1Cl`, the compound was classed as inactive.
For `Cc1cc(=O)[nH]c(=S)[nH]1`, the outcome was inactive.
On the same count and under the same terms, under `Cc1cccc(C)c1O` stands “inactive”; under `O=C(O)CCCCC(=O)O`, “inactive”.
`Nc1ccc(S(=O)(=O)c2ccc(N)cc2)cc1`: the call was inactive.
As to `Cc1ccccc1Cl`, the outcome was inactive.
As for `CCCCCCCCCCO`, the call was inactive.
For `CCCCCCCCCCCCCO`, the result was inactive.
As for `CCCCCC(=O)O`, the result was inactive.
`COc1cc(-c2nc(NC(=O)c3cc4cc(C)cc(C)c4n3CC(=O)O)sc2CCC2CCCCC2)c(OC)cc1Cl`: the compound was called inactive.
Same read-out and setting: as for `CCCCC(CC)COC(=O)CC(C(=O)OCC(CC)CCCC)S(=O)(=O)O` (stereo not given), the entry is “inactive”; as for `C=CCc1ccc(O)c(OC)c1`, “inactive”; as for `CC(=O)OCCOCCOCCOC(C)=O`, “inactive”.
Same read-out and setting: under `Cc1nc(-c2ccc3c(c2)CCN(CCC2CCC(NC(=O)/C=C/c4ccc(F)cc4)CC2)CC3)no1` (stereo not given) stands “inactive”.
As for `CC(CO)OC(C)CO` (stereo not given) (tested in a mixture with another compound), the compound was classed as inactive.
